The subject of assay [1] is Wnt5a (protein binding on small-molecule microarray). Put plainly: Wnt5a binders on small-molecule microarray, primary screen, biophysical, 635/667 nm fluorescence (AID 1142).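 Further: fluorescence read at 667 nm with signal to noise per printed feature.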 The settings on record: 635 nm fluorescence, higher = more signal.
Assay [2] in a line: cell viability in Huh7 cells, primary screen, cytotoxicity control for HCV replication inhibitor project, CellTiter-Glo luminescence, basal, 48 h (AID 1143).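 Further: Huh7 hepatoma cells carrying a hepatitis C replication reporter with no stimulus; test concentration not given here.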 The settings on record: Huh7 HCV replicon, higher = more signal, called active from +8 up or from −8 down.
Assay [3] is described as follows: P. aeruginosa biofilm formation inhibitors, primary screen, PAO1 strain, BacTiter-Glo luminescence, LB-PBS (AID 1144). As to conditions: 12 h, higher = more signal.
Assay [4] can be described thus: CREB reporter modulators without forskolin, primary screen, cell-based, PC12, CRE-LacZ reporter, unstimulated (AID 1145). The settings on record: no forskolin, luminescence, 4.5 h, higher = more signal, called active from +8 up or from −8 down.
A short description of assay [5]: CREB reporter modulators under forskolin, primary screen, cell-based, PC12, CRE-LacZ reporter, forskolin-stimulated (AID 1146).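 Further: PC12 cells with 6xCRE LacZ reporter stimulated by forskolin 10 µM; beta-galactosidase reporter signal reflecting CREB driven transcription.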 The settings on record: luminescence, 4.5 h, higher = more signal, called active from +8 up or from −8 down.
Assay [6] has as its target Streptavidin (Streptomyces avidinii) (UniProt P22629). Put plainly: streptavidin binders on small-molecule microarray, primary screen, artefact control for SMM compound annotation, biophysical, 635/667 nm fluorescence (AID 1147).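 Further: signal reflects streptavidin binding to arrayed compounds as a control protein.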 As to conditions: streptavidin binding, higher = more signal.
Assay [7] can be described thus: small-molecule binders of probe aInhba, primary screen, biochemical, small-molecule microarray, 635/667 nm fluorescence (AID 1148).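 Further: score merges 667nm spot fluorescence with signal-to-noise for antibody binding to printed compounds.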 As to conditions: higher = more signal.
The target in assay [8] is Torsin-1A (Homo sapiens) (UniProt O14656). Put plainly: torsin A binders from cell lysate, primary screen, small-molecule microarray, wild-type, 635/667 nm (AID 1149). As to conditions: COS7 hTOR1A-WT lysate, 635 nm fluorescence, higher = more signal.
The target is the same in assay [9]. The assay can be described thus: small-molecule binders of mutant TOR1A in lysate, primary screen, cell lysate, small-molecule microarray, COS7 lysate, 635/667 nm fluorescence (AID 1150).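 Further: score pools 667 nm emission and signal to noise measuring lysate protein binding.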 As to conditions: COS7 hTOR1A mutant lysate, 635 nm fluorescence, higher = more signal.
The test system of assay [10] is Sonic hedgehog protein (Shh). The assay can be described thus: small-molecule binders of Shh protein, primary screen, biochemical, small-molecule microarray, 635/667 nm fluorescence (AID 1151).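 Further: Shh protein binding to compounds spotted on small-molecule microarray slides; score combines spot fluorescence intensity with signal-to-noise across triplicate slides.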 The settings on record: small-molecule microarray binding, 635 nm fluorescence; higher = more signal.
The nature of assay [11]: E. coli DRC41 culture turbidity changes, primary screen, E. coli filamentation inducer project, strain DRC41, OD650, 48 h (AID 1152).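 Further: E. coli MC1000 strain DRC41 lacking acrAB efflux pump and sulA.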 As to conditions: E. coli DRC41 (acrAB sulA), higher = more signal, called active from +8 up or from −8 down.
Assay [12] can be described thus: small-molecule binders of probe aLefty1, primary screen, biochemical, small-molecule microarray, 635/667 nm fluorescence (AID 1153).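 Further: score merges spot fluorescence with signal-to-noise ratio from the scanned slide images.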 The settings on record: higher = more signal.
Assay [13] in a line: PSAC antagonists in infected red cells, primary screen, cell-based, P. falciparum Indochina, OD700, 1 h (AID 1154). As to conditions: P. falciparum Indochina infected RBC osmotic lysis, higher = more signal, called active from +8 up or from −8 down.
The nature of assay [14]: PSAC antagonists in infected red cells, primary screen, cell-based, P. falciparum Indochina, OD700, 2 h (AID 1155).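 Further: lysis reports solute entry through the parasite surface anion channel PSAC; channel blockers reduce lysis of infected cells.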 The settings on record: P. falciparum Indochina infected erythrocytes, osmotic lysis OD700; higher = more signal, called active from +8 up or from −8 down.
The nature of assay [15]: osmotic lysis modulators in infected erythrocytes, primary screen, PSAC antagonist project, cell-based, P. falciparum Indochina, OD700, 3 h (AID 1156). As to conditions: higher = more signal, called active from +8 up or from −8 down.
Assay [16] is described as follows: PSAC antagonists in infected red cells, primary screen, cell-based, P. falciparum Indochina, OD700, 18 h (AID 1157). As to conditions: P. falciparum Indochina infected erythrocytes, osmotic lysis OD700, 18 h; higher = more signal, called active from +8 up or from −8 down.
A short description of assay [17]: modulators of S6 phosphorylation in cells, primary screen, cell-based, A549, cytoblot, luminescence, serum-stimulated (AID 1158).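 Further: serum-stimulated A549 lung adenocarcinoma cells; signal is phosphorylated S6 detected by cytoblot immunostaining with HRP secondary.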 As to conditions: A549 phospho-S6 cytoblot, 5 h, higher = more signal.
Assay [18] deals with NADPH oxidase 2 (Homo sapiens) (UniProt P04839). The assay can be described thus: NOX2-dependent H2O2 signal modulators, primary screen, NOX inhibitor project, cell-based, HEK293-NOX2, PMA-stimulated, Amplex Red fluorescence (AID 1159). Further: test concentration not given here. The settings on record: 45 min, higher = more signal, called active from +8 up or from −8 down.
Assay [19] addresses NADPH oxidase 4 (Homo sapiens) (UniProt Q9NPH5). Put plainly: NOX4-dependent H2O2 signal modulators, primary screen, NOX inhibitor project, cell-based, HEK293-NOX4, tetracycline-induced, Amplex Red fluorescence (AID 1160). The settings on record: 45 min, higher = more signal, called active from +8 up or from −8 down.
The target in assay [20] is NADPH oxidase 5 (Homo sapiens) (UniProt Q96PH1). The assay can be described thus: NOX5-dependent H2O2 signal modulators, primary screen, NOX inhibitor project, cell-based, HEK293-NOX5, Amplex Red fluorescence (AID 1161). The settings on record: HEK293-NOX5, ionomycin, 45 min, higher = more signal.

Activity calls are given as the source filed them. Unless noted, how the calls were made is not given here.

Sequence of Torsin-1A (Homo sapiens) (O14656 whole entry, looked up): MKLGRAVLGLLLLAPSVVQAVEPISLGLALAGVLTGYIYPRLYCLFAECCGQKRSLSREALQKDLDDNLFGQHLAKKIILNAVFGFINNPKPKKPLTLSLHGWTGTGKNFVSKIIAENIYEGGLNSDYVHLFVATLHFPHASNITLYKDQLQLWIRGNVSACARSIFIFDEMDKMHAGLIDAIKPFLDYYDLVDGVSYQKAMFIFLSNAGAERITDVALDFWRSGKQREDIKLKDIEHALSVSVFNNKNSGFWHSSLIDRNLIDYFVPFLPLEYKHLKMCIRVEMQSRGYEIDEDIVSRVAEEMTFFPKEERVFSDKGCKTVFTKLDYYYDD
Sequence of NADPH oxidase 4 (Homo sapiens) (Q9NPH5 whole entry, looked up): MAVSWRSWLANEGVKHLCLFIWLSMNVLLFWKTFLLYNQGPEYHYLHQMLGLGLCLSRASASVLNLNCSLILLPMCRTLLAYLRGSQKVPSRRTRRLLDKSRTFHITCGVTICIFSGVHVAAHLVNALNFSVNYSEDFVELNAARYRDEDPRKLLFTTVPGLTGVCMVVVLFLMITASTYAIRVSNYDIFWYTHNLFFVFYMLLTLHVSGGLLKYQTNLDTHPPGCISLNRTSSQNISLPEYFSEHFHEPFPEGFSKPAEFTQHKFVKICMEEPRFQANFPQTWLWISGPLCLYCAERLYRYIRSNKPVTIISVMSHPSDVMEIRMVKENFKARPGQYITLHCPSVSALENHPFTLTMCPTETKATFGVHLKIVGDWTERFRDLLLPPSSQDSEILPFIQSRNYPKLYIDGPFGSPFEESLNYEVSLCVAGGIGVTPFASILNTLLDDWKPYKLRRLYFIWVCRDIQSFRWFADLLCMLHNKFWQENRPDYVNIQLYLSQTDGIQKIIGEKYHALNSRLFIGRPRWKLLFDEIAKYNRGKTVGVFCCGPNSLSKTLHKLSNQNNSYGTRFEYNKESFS
Sequence of NADPH oxidase 5 (Homo sapiens) (Q96PH1 whole entry, looked up): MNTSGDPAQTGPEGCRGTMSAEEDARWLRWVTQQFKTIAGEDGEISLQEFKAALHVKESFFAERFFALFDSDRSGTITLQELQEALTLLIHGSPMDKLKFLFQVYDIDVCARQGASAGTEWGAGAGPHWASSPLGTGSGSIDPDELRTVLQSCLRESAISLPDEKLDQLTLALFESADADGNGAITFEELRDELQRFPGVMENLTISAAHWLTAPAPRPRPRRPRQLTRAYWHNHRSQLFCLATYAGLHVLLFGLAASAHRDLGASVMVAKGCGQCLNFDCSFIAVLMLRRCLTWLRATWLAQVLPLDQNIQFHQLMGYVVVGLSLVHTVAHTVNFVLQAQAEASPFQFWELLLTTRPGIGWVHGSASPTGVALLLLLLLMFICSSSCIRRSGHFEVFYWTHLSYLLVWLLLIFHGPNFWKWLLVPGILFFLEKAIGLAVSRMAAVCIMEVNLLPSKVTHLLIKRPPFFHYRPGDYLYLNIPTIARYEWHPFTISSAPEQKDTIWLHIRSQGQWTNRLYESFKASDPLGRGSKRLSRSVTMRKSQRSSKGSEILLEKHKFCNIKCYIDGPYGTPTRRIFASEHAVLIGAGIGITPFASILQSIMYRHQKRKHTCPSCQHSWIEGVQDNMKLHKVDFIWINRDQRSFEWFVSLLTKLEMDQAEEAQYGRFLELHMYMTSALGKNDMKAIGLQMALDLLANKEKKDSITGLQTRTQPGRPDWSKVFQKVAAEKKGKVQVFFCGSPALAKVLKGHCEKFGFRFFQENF
Sequence of Streptavidin (Streptomyces avidinii) (P22629 whole entry, looked up): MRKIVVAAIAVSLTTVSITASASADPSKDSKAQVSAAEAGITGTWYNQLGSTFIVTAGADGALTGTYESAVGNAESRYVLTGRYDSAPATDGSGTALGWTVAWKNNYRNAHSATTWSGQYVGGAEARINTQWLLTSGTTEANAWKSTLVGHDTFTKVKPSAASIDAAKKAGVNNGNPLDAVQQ
Sequence of NADPH oxidase 2 (Homo sapiens) (P04839 whole entry, looked up): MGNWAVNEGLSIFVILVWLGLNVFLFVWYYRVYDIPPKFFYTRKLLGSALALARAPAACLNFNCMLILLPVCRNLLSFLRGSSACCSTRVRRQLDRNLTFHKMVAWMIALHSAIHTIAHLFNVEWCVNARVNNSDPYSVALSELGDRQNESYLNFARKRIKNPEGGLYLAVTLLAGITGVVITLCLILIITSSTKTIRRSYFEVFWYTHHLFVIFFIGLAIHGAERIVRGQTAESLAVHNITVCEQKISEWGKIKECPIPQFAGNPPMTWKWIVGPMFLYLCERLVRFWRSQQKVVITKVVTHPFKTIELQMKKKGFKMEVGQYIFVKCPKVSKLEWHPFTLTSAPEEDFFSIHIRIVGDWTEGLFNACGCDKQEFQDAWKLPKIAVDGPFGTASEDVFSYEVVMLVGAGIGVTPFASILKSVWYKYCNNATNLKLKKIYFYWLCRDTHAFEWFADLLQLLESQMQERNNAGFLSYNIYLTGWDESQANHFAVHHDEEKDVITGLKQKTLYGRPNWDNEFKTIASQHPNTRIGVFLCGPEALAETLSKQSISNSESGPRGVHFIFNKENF

In the case of `COc1ccc(O[C@H]2C=C[C@@H](c3ccccc3)O[C@@H]2COC(=O)CCC(C)=NO[C@@H](C)c2cc(-c3c(C)cc(C)cc3C)no2)cc1`, the composite z-score was -0.61 in assay [1]; -0.987 in [6]; -0.295 in [7]; -1.29 with Torsin-1A (Homo sapiens) [8]; -1.04 in the assay with Torsin-1A (Homo sapiens) [9]; 0.224 in [10]. In [12], this molecule showed a composite z-score of -0.378. The z-score in [2] is -0.961 (inactive); in assay [3], -0.587 (inactive); in assay [4], -0.315 (inactive); in assay [5] it was 0.65 (inactive); in assay [11], 0.409 (inactive); in assay [13], 0.595 (inactive). The z-score in assay [14] was 0.322 (inactive); in assay [15], 0.488 (inactive); in [16], 0.245 (inactive); in assay [17] it was -0.0348; in assay [18] it was 1.18 (inactive); in assay [19], -0.00862 (inactive). Besides, the z-score in [20] is -1.09.
Take `C[C@H](c1ccccc1)N1C(=O)[C@H]2[C@@H]3C(=CC[C@H]2C1=O)C(=O)[C@H]1O[C@H]1[C@H]3O`: the composite z-score was -0.103 in assay [1]; 0.108 in [6]; -0.0474 in assay [7]; 0.25 with Torsin-1A (Homo sapiens) [8]; -0.0342 with Torsin-1A (Homo sapiens) [9]; 0.469 in [10]. In addition, the composite z-score in assay [12] was -0.239. For the same molecule, the z-score in assay [2] was -7.43 (inactive); in assay [3], 1.16 (inactive); in [4] it was 0.699 (inactive); in assay [5], 4.29 (inactive); in [11] it was 0.0931 (inactive); in assay [13], -0.564 (inactive). The z-score in [14] was -0.0275 (inactive); in [15] it was 0.163 (inactive); in assay [16] it was -0.0165 (inactive); in [17], -0.836; in assay [18], -0.76 (inactive); in [19] it was -0.156 (inactive). Further, the z-score in assay [20] was determined as 1.13.
`CCOC(=O)NN=C1C[C@@H](O)[C@@H](O)[C@@H]2[C@@H]3C(=O)N(C[C@@H]4CCCO4)C(=O)[C@@H]3CC[C@@H]12`: the composite z-score in [1] is -0.0127; in assay [6], 0.293; in [7] it was -0.0933; with Torsin-1A (Homo sapiens) [8], 0.298; in the assay with Torsin-1A (Homo sapiens) [9], 0.76; in assay [10], 0.111. The molecule further came in with a composite z-score in [12] of -0.245. Also, the z-score in assay [2] was 0.0688 (inactive); in [3], 0.139 (inactive); in assay [4] it was -0.658 (inactive); in assay [5], 0.75 (inactive); in assay [11] it was 1.2 (inactive); in assay [13], 0.564 (inactive). The z-score is -0.243 (inactive) in assay [14]; 0.406 (inactive) in assay [15]; -0.0631 (inactive) in assay [16]; -0.0861 in [17]; -0.543 (inactive) in assay [18]; 0.111 (inactive) in assay [19]. Besides, the z-score in assay [20] stood at 0.354.
For the molecule `C=CC[C@@H]1C=C[C@H](ON=Cc2ccc(C(=O)N3[C@H](c4ccc(C)cc4)[C@@H](C)CC[C@H]3C(=O)OC)cc2)[C@@H](CO)O1`, the composite z-score in assay [1] is 0.14; in assay [6], -0.161; in [7] it was -0.0791; in the assay with Torsin-1A (Homo sapiens) [8] it was -0.0434; in the assay with Torsin-1A (Homo sapiens) [9], 0.0034; in [10], 0.68. For the same molecule, in [12], the composite z-score is -0.0945. For the same molecule, the z-score in assay [2] was -1.33 (inactive); in [3], 0.694 (inactive); in assay [4], 3.89 (inactive); in assay [5], 0.062 (inactive); in assay [11] it was 0.69 (inactive); in [13], 2.78 (inactive). Further, the z-score in assay [14] is 0.852 (inactive); in [15], -0.273 (inactive); in assay [16] it was 0.637 (inactive); in [17], -1.15; in assay [18], -0.428 (inactive); in assay [19] it was 0.569 (inactive). The same molecule yielded a z-score in [20] of -0.0942.
`C=CC[C@@H]1C=C[C@H](ON=C[C@@H](OC)[C@H](C)C=CCC(=O)OC)[C@@H](CO)O1`: the composite z-score in assay [1] is 0.313; in assay [6], -0.259; in assay [7], 0.157; in the assay with Torsin-1A (Homo sapiens) [8], 0.434; with Torsin-1A (Homo sapiens) [9] it was 0.352; in [10], 0.224. The molecule further returned a composite z-score in [12] of 0.0533. Besides, the z-score in assay [2] is 0.669 (inactive); in assay [3] it was 0.0583 (inactive); in assay [4] it was -0.957 (inactive); in assay [5], -0.385 (inactive); in [11] it was 0.324 (inactive); in assay [13], 0.815 (inactive). Further, the z-score in [14] was 1.25 (inactive); in assay [15], -0.335 (inactive); in assay [16] it was 0.465 (inactive); in [17], -0.782; in [18], -0.022 (inactive); in assay [19], -0.102 (inactive). Also, in assay [20], the z-score was -0.255.
For the molecule `COC(=O)CC=C[C@@H](C)[C@@H](C=NO[C@H](C)c1cn([C@@H]2COC[C@H]2O)nn1)OC`, the composite z-score in [1] was 0.0282; in [6], 0.521; in [7], -0.159; in the assay with Torsin-1A (Homo sapiens) [8] it was 0.73; with Torsin-1A (Homo sapiens) [9], 0.863; in [10], 0.76. This molecule registered a composite z-score in assay [12] of -0.0003. Also, the z-score in assay [2] is 0.324 (inactive); in [3] it was -1.66 (inactive); in assay [4] it was 0.518 (inactive); in assay [5] it was -0.0094 (inactive); in [11], 0.319 (inactive); in assay [13], 0.813 (inactive). Besides, the z-score in assay [14] is 0.499 (inactive); in [15], 0.5 (inactive); in assay [16], 0.415 (inactive); in [17] it was 0.502; in [18] it was -0.0191 (inactive); in assay [19], 0.488 (inactive). Also, the z-score in assay [20] was -0.0693.
Turning to `COC(=O)CC1OC1[C@H](C)[C@@H](OC)C(C)C` (stereo not given in full), the composite z-score in assay [1] is -0.0087; in [6] it was -0.329; in [7], -0.0963; with Torsin-1A (Homo sapiens) [8] it was 0.436; in the assay with Torsin-1A (Homo sapiens) [9], 0.0299; in assay [10] it was 0.813. In assay [12], this molecule returned a composite z-score of -0.0186. Moreover, the z-score in assay [2] was -0.229 (inactive); in assay [3], -0.183 (inactive); in assay [4] it was 1.47 (inactive); in assay [5] it was -0.213 (inactive); in assay [11], 0.547 (inactive); in assay [13], 2.66 (inactive). Moreover, the z-score in [14] was -0.0353 (inactive); in assay [15], -0.324 (inactive); in [16], -0.146 (inactive); in assay [17], 0.0023; in [18], -1.33 (inactive); in [19], -1.67 (inactive). Besides, in assay [20], the z-score was -1.45.
For the molecule `CC(C)NC(=O)[C@@H]1c2ccccc2C(=O)N(CC23CC4CC(CC(C4)C2)C3)[C@H]1c1ccc(CO)cc1`, the composite z-score in assay [1] turned out to be 0.0678; in assay [6] it was 0.969; in assay [7] it was 0.0569; with Torsin-1A (Homo sapiens) [8] it was 0.508; with Torsin-1A (Homo sapiens) [9] it was 0.561; in assay [10], 1.54. This molecule also yielded a composite z-score in [12] of 0.433. The z-score in assay [2] is -4.06 (inactive); in [3] it was -2.1 (inactive); in assay [4], -0.0259 (inactive); in [5], -0.607 (inactive); in [11], 1.47 (inactive); in assay [13] it was 1.63 (inactive). Moreover, the z-score was -0.315 (inactive) in [14]; -0.143 (inactive) in assay [15]; -0.853 (inactive) in [16]; 1.31 in [17]; 0.357 (inactive) in assay [18]; 0.318 (inactive) in [19]. Besides, the z-score in assay [20] was -1.82.
